# The supplement of paper PMC9135407
# Several values for one entry are separate records, joined by “and”; a condition that tells them apart may be missing. Equal values may be shown once. Where a name gives a salt, the structure may show the parent alone. The whole screen tested about 5,800 compounds, of which about 620 (11%) showed activity. Shown is part of a subset that was picked to be rich in actives. Unmarked numbers belong to inactive results.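 How the source made its calls: active = score above a cut-off or among the top three wells of a plate; in these data no inactive exceeds 0.85.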
# Test system: primary human hepatic stellate cells (donor 1)
# Assay: scaled lipid accumulation score (0 = DMSO-like, 1 = nortriptyline-like); higher = stronger HSC inactivation (lipid re-accumulation), active = hit call of the paper
# Conditions: 48 h
# [1] = library stock concentration: 10 mM
# [2] = library stock concentration: 1 mM
# [3] = library stock concentration: 3.33 mM
smiles,measurement,setting,value
C[C@]12CC[C@H]3[C@@H](CCC4=CC(=O)CC[C@@]43C)[C@@H]1CC[C@@H]2O [Testosterone],scaled lipid accumulation score,library stock concentration: 6.9 mM,0.032
same,scaled lipid accumulation score,[1],0.108 and 0.479
Oc1cc2c(cc1O)[C@H]1c3ccccc3CN[C@@H]1CC2 (racemic) [Dihydrexidine hydrochloride],scaled lipid accumulation score,[1],0.823
"CCCC[N+]1(C)[C@@H]2C[C@@H](OC(=O)[C@H](CO)c3ccccc3)C[C@H]1[C@@H]1O[C@@H]12 (single isomer, unassigned; (-)) [(-)-Scopolamine,n-Butyl-, bromide]",scaled lipid accumulation score,[1],≤ 0
CC(N)Cc1c[nH]c2ccc(OCc3cccs3)cc12.Cl (stereo not given),scaled lipid accumulation score,[1],1.18 (active)
CC(N)Cc1c[nH]c2ccc(O)cc12 (stereo not drawn) [alpha-Methyl-5-hydroxytryptamine maleate],scaled lipid accumulation score,[1],≤ -0.055
CC(N)Cc1c[nH]c2ccc(OCc3cccs3)cc12 (stereo not given),scaled lipid accumulation score,[2],0.315
CNCCc1c[nH]c2ccc(O)cc12 [N-omega-Methyl-5-hydroxytryptamine oxalate salt],scaled lipid accumulation score,[1],≤ -0.055
CC(N)Cc1c[nH]c2ccc(O)cc12 (stereo not given),scaled lipid accumulation score,[1],≤ 0
CC(N)Cc1c[nH]c2ccc(OCc3cccs3)cc12.Cl (stereo not given) [BW 723C86 hydrochloride],scaled lipid accumulation score,[1],1.3 (active)
CCCCCCCCCOc1ccc2[nH]cc(CCN)c2c1 [5-Nonyloxytryptamine],scaled lipid accumulation score,library stock concentration: 9.9 mM,0.5
CN1CCC2=C[C@H](O)[C@H]3OC(=O)c4cc5c(cc4[C@H]3[C@@H]21)OCO5 [Hippeastrine hydrobromide],scaled lipid accumulation score,,≤ 0
O=S(=O)(c1c(O)c(Cl)cc(Cl)c1Cl)c1c(O)c(Cl)cc(Cl)c1Cl [p38 MAP Kinase Inhibitor IV],scaled lipid accumulation score,[3],≤ 0
CCCCC/C=C\C/C=C\C/C=C\C/C=C\CCCC(=O)NCCS(=O)(=O)O [N-Arachidonoyl Taurine],scaled lipid accumulation score,[2],0.01
O=C1C2CCN(CC2)C1(CO)CO [listing 1 of 2 here],scaled lipid accumulation score,[2],≤ 0
same,scaled lipid accumulation score,[1],0.045
O=C1C2CCN(CC2)C1(CO)CO [listing 2 of 2 here],scaled lipid accumulation score,library stock concentration: 27 mM,0.911 (active)
CC(=O)C1=C(O)[C@@H]2[C@H]3c4c[nH]c5cccc(c45)C[C@H]3C(C)(C)N2C1=O [Cyclopiazonic Acid],scaled lipid accumulation score,[1],0.021
CC(=O)C1=C(O)[C@@H]2[C@H]3c4c[nH]c5cccc(c45)C[C@H]3C(C)(C)N2C1=O [Cyclopiazonic acid],scaled lipid accumulation score,library stock concentration: 14.9 mM,0.019
"BrC1C(Br)C(Br)C(Br)C(Br)C1Br (stereo not given) [1,2,3,4,5,6-Hexabromocyclohexane]",scaled lipid accumulation score,[1],≤ -0.001
CC1=C2C[C@H]3[C@@H](CC=C4C[C@@H](O)CC[C@@]43C)[C@@H]2CC[C@]12O[C@@H]1C[C@H](C)CN[C@H]1[C@H]2C [Cyclopamine],scaled lipid accumulation score,library stock concentration: 12.1 mM,0.19
COC(=O)/C=C/C(=O)N[C@@H]1CC[C@@]2(O)[C@H]3Cc4ccc(O)c5c4[C@@]2(CCN3CC2CC2)[C@H]1O5,scaled lipid accumulation score,[1],0.325
CC1=NCCc2c1[nH]c1cc(O)ccc21.Cl.O.O [Harmalol hydrochloride dihydrate],scaled lipid accumulation score,,0.979 (active)
COc1ccc2c3c([nH]c2c1)C(C)=NCC3 [Harmaline hydrochloride dihydrate],scaled lipid accumulation score,,0.371
COc1ccc2c3c([nH]c2c1)C(C)=NCC3 [Harmaline],scaled lipid accumulation score,[1],0.389
CC1=NCCc2c1[nH]c1cc(O)ccc21 [Harmalol hydrochloride],scaled lipid accumulation score,[1],≤ 0
COC1=C[C@@H]2C3=C([C@@H]2C1=O)[C@@H](NC(C)=O)CCc1cc(OC)c(OC)c(OC)c13 [Lumicolchicine gamma],scaled lipid accumulation score,,≤ 0
"c1ccc(C2CNCc3ccccc32)cc1 (stereo not given) [4-Phenyl-1,2,3,4-tetrahydroisoquinoline hydrochloride]",scaled lipid accumulation score,[1],0.217
Clc1ccc(C(OCCN2CCCCC2)c2ccccc2)cc1 (stereo not given) [Cloperastine hydrochloride],scaled lipid accumulation score,,0.488
same,scaled lipid accumulation score,[1],0.544
Cl.Cl.Fc1ccc(C(OCCN2CCN(CCCc3ccccc3)CC2)c2ccc(F)cc2)cc1 [listing 1 of 2 here],scaled lipid accumulation score,,0.864 (active)
Fc1ccc(C(OCCN2CCN(C/C=C/c3ccccc3)CC2)c2ccc(F)cc2)cc1,scaled lipid accumulation score,[1],0.507
c1ccc(CCCN2CCN(CCOC(c3ccccc3)c3ccccc3)CC2)cc1,scaled lipid accumulation score,[1],≤ -0.07 and 0.566
Cl.Cl.Fc1ccc(C(OCCN2CCN(CCCc3ccccc3)CC2)c2ccc(F)cc2)cc1 [listing 2 of 2 here],scaled lipid accumulation score,[1],0.942 (active)
Fc1ccc(C(OCCN2CCN(CCCc3ccccc3)CC2)c2ccc(F)cc2)cc1,scaled lipid accumulation score,[1],≤ -0.061
"CC(N)Cc1cccc(C(F)(F)F)c1 (single isomer, unassigned; (+)) [(+)-Norfenfluramine hydrochloride]",scaled lipid accumulation score,[1],0.072
CC(=O)[O][Hg][c]1ccccc1 [Phenylmercuric acetate],scaled lipid accumulation score,library stock concentration: 5.9 mM,0.512
same,scaled lipid accumulation score,[1],0.358
O=[N+]([O-])OCC(CO[N+](=O)[O-])O[N+](=O)[O-] [Nitroglycerin],scaled lipid accumulation score,library stock concentration: 8.8 mM,0.395
CCCCC/C=C\C/C=C\C/C=C\C/C=C\CCCC(=O)NCCc1ccc(O)c(O)c1 [N-Arachidonoyl Dopamine],scaled lipid accumulation score,[2],≤ 0
CCCCC/C=C\C/C=C\C/C=C\C/C=C\CCCC(=O)N[C@H](C)COP(=O)(O)O [R-1 Methanandamide Phosphate],scaled lipid accumulation score,[2],≤ 0
Cc1[nH]c2ccc(Cl)cc2c1C1=CCNCC1.Cl,scaled lipid accumulation score,[1],1.1 (active)
C#CCOC(=O)C1=CCCN(C)C1 [Arecaidine propargyl ester hydrobromide],scaled lipid accumulation score,[1],≤ 0
C#CCOC(=O)C1=CCCN(C)C1 [Arecaidine propargyl ester tosylate],scaled lipid accumulation score,[1],≤ 0
C[C@]12CCC(=O)C=C1CC[C@@H]1[C@@H]2CC[C@@]2(C)[C@H]1CC[C@]2(C)O [Methyltestosterone],scaled lipid accumulation score,[1],0.073
COc1ccc2c(c1)[nH]c1c(C)nccc12.Cl [Harmine hydrochloride],scaled lipid accumulation score,,0.89 (active)
Cc1nccc2c1[nH]c1ccccc12 [Harmane],scaled lipid accumulation score,[1],0.671
Cc1nccc2c1[nH]c1cc(O)ccc12 [Harmol hydrochloride],scaled lipid accumulation score,[1],≤ 0
Cc1nccc2c1[nH]c1ccccc12 [Harmane hydrochloride],scaled lipid accumulation score,,0.089
COc1ccc2c(c1)[nH]c1c(C)nccc12 [Harmine] [listing 1 of 2 here],scaled lipid accumulation score,library stock concentration: 9.4 mM,0.851 (active)
COc1ccc2[nH]c3c(c2c1)CCN=C3C [Methoxy-6-harmalan],scaled lipid accumulation score,,0.039
COc1ccc2c(c1)[nH]c1c(C)nccc12 [Harmine] [listing 2 of 2 here],scaled lipid accumulation score,[2],0.141
same,scaled lipid accumulation score,[1],0.762
Cc1onc(O)c1C[C@H](N)C(=O)O,scaled lipid accumulation score,[1],≤ 0
CCCCC/C=C\C/C=C\C/C=C\C/C=C\CCCC(=O)Nc1ccc([N+](=O)[O-])cc1 [Arachidonoyl p-Nitroaniline],scaled lipid accumulation score,[2],≤ 0
c1cc2ccc(N3CCNCC3)cc2cn1 [7-piperazin-1-yl-Isoquinoline (hydrochloride)],scaled lipid accumulation score,[2],≤ 0
CCN1CCN(C(=O)Cc2ccc(Nc3ncc(F)c(Nc4ccc(C(=O)Nc5ccccc5Cl)cc4)n3)cc2)CC1 [Aurora A Inhibitor I] [listing 1 of 2 here],scaled lipid accumulation score,[3],0.402
CCN1CCN(C(=O)Cc2ccc(Nc3ncc(F)c(Nc4ccc(C(=O)Nc5ccccc5Cl)cc4)n3)cc2)CC1 [Aurora A Inhibitor I] [listing 2 of 2 here],scaled lipid accumulation score,[1],1.24 (active)
CCN1CCN(C(=O)Cc2ccc(Nc3ncc(F)c(Nc4ccc(C(=O)Nc5ccccc5Cl)cc4)n3)cc2)CC1,scaled lipid accumulation score,library stock concentration: 80 uM,≤ 0
same,scaled lipid accumulation score,library stock concentration: 400 uM,≤ 0
same,scaled lipid accumulation score,library stock concentration: 2 mM,0.676
same,scaled lipid accumulation score,[1],0.801
"NC(Cn1oc(=O)[nH]c1=O)C(=O)O (single isomer, unassigned; (+)) [(+)-Quisqualic acid]",scaled lipid accumulation score,[1],≤ 0
CN1C[C@H](CNC(=O)OCc2ccccc2)C[C@@H]2c3cccc4c3c(cn4C)C[C@H]21 [Metergoline] [listing 1 of 3 here],scaled lipid accumulation score,[1],0.653
CN1CC(CNC(=O)OCc2ccccc2)C[C@H]2c3cccc4c3c(cn4C)CC21 (stereo not given in full) [Metergoline],scaled lipid accumulation score,[1],1.05 (active)
CC[C@@H](CO)NC(=O)[C@@H]1C=C2c3cccc4c3c(cn4C)C[C@H]2N(C)C1 [Methysergide maleate],scaled lipid accumulation score,[1],0.458 and 0.048
CN1C[C@H](CNC(=O)OCc2ccccc2)C[C@@H]2c3cccc4c3c(cn4C)C[C@H]21 [Metergoline] [listing 2 of 3 here],scaled lipid accumulation score,[1],0.893 (active)
CO[C@]12C[C@@H](COC(=O)c3cncc(Br)c3)CN(C)[C@@H]1Cc1cn(C)c3cccc2c13 [Nicergoline],scaled lipid accumulation score,,≤ 0
same,scaled lipid accumulation score,[1],0.682 and 0.399
CN1C[C@H](CNC(=O)OCc2ccccc2)C[C@@H]2c3cccc4c3c(cn4C)C[C@H]21 [Metergoline] [listing 3 of 3 here],scaled lipid accumulation score,,1.06 (active)
CC[C@@H](CO)NC(=O)[C@@H]1C=C2c3cccc4c3c(cn4C)C[C@H]2N(C)C1 [Methysergide],scaled lipid accumulation score,library stock concentration: 5.7 mM,≤ 0
CCOC(=O)CN1C(=O)CC(C[C@@H](O)C2C[C@@H](C)C[C@H](C)C2=O)CC1=O (stereo not given in full) [Cycloheximide-N-ethylethanoate],scaled lipid accumulation score,library stock concentration: 13.6 mM,≤ -0.021
Cc1cc([C@@H]2CCCN2C)on1 [ABT-418 hydrochloride],scaled lipid accumulation score,[1],≤ 0
CCOc1ccccc1-n1c(C(C)N2CCN(C(=O)COc3ccc(Cl)cc3)CC2)nc2ccccc2c1=O (stereo not given) [Erastin],scaled lipid accumulation score,[3],≤ -0.009
same,scaled lipid accumulation score,[1],0.473
